# Unmarked numbers belong to inactive results. Results filed as inconclusive are left out. Entries that show only a call come without a potency. The source made the active and inactive calls. Unless noted, the call rests on the fitted dose curve; in most records, active means well fitted curve in the direction sought with a large enough effect in the repeat runs; inconclusive means weak or mixed curves; inactive means no such curve, though single readings can be large; an effect the other way counts as inactive or inconclusive.
# Key:
# [1] = target: Thyrotropin receptor (Homo sapiens) (UniProt P16473); assay: qHTS assay to identify small molecule antagonists of the thyroid stimulating hormone receptor (TSHR) signaling pathway (AID 1259385; calls by dose curve; further: nearly all actives have a fitted effect of over 20% in size; further: potency means the concentration at half of the fitted maximal effect)
# In short: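 TSHR-HEK293 cells (800/well) plated 18 h, then compounds with Ro20-1724 and TSH at 1.5 ng/mL final, 30 min at room temperature. cAMP quantified by HTRF (cAMP-d2/anti-cAMP-cryptate, 1 h); 15 concentrations in triplicate.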
# [2] = qHTS assay to identify small molecule agonists of the estrogen receptor alpha (ER-alpha) signaling pathway in the presence of an antagonist - cell viability counter screen (AID 1259386);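 further: series mostly up to about 92 µM; cells exposed to compounds for 22 h at 37 °C before the viability read; nearly all actives have a fitted effect of over 30% in size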
# In short: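 VM7Luc4E2, stripped-serum pre-culture 5 d; 24hr plating; +ICI-182,780 10.0nM final; cpds 15 conc, 22hr, 37C/5% CO2; CellTiter-Fluor added at 21hr, fluorescence 1hr later.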
# [3] = target: Progesterone receptor (Homo sapiens) (UniProt P06401); assay: qHTS assay to identify small molecule agonists of the progesterone receptor (PR) signaling pathway (AID 1346784; calls by dose curve; further: nearly all actives have a fitted effect of over 30% in size)
# In short: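 PR-UAS-bla HEK 293T cells carrying a UAS-driven beta-lactamase reporter were seeded in medium with 2% charcoal-stripped FBS, preincubated 6 hr at 37C, then exposed to compounds in DMSO for 16 hr; agonism was read by LiveBLAzer B/G FRET fluorescence.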
# [4] = target: Progesterone receptor (Homo sapiens) (UniProt P06401); assay: qHTS assay to identify small molecule antagonists of the progesterone receptor (PR) signaling pathway (AID 1346795; active means well fitted inhibition curve with a large enough effect in the signal ratio in the repeat runs, not every such curve was filed as active; the % refers to the signal ratio; further: potency means the concentration at half of the fitted maximal effect)
# In short: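 PR-UAS-bla HEK293T cells carrying a UAS-driven beta-lactamase reporter were plated in medium with 2% charcoal-stripped FBS and rested 6 hr at 37C. Compounds were added with 1 nM R5020 (final) for 16 hr, then FRET substrate loaded 2 hr at room temperature.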
# [5] = qHTS assay to identify small molecule antagonists of the progesterone receptor (PR) signaling pathway - cell viability counter screen (AID 1346798); further: series mostly up to about 92 µM; nearly all actives have a fitted effect of over 50% in size
# In short: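 PR-UAS-bla HEK293T cells in medium with 2% charcoal-stripped FBS were treated with compounds plus R5020 for 16 hr at 37C. Cell viability was then read by CellTiter-Glo luminescence after 30 min at room temperature in the same wells.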
# [6] = qHTS assay to identify small molecule agonists of the progesterone receptor (PR) signaling pathway - cell viability counter screen (AID 1346799; calls by dose curve; further: nearly all actives have a fitted effect of over 45% in size)
# In short: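 PR-UAS-bla HEK293T cells, 3,000 per well in medium with 2% charcoal-stripped FBS, were preincubated 6 hr at 37C, then exposed to compounds for 16 hr; viability was read as CellTiter-Glo luminescence after 30 min at room temperature.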
# [7] = qHTS assay to identify small molecule antagonists of the TGF-beta/Smad signaling pathway - cell viability counter screen (AID 1346824); further: nearly all actives have a fitted effect of over 50% in size
# In short: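 SBE-bla HEK 293T cells, incubated overnight, then compound plus 0.25 ng/mL TGF-beta1 (stock added) for 5 hr at 37 C. Viability was read in the same wells by CellTiter-Glo luminescence after 30 min at room temperature.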
# [8] = qHTS assay to identify small molecule agonists of the TGF-beta/Smad signaling pathway - cell viability counter screen (AID 1346829); further: top concentration of the series differs between compounds; nearly all actives have a fitted effect of over 45% in size
# In short: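 Cytotoxicity counter screen: CellTiter-Glo luminescence (30 min, room temperature) measured in the SBE-bla HEK 293T reporter wells after 5 hr compound treatment at 37 C and the 2 hr substrate step.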
# [9] = qHTS assay to identify small molecule agonists of the TGF-beta/Smad signaling pathway (AID 1346859; active means well fitted activation curve with a large enough effect in the signal ratio in the repeat runs, not every such curve was filed as active; the % refers to the signal ratio; further: series mostly up to about 77 µM)
# In short: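 HEK 293T cells stably carrying a beta-lactamase reporter driven by the Smad binding element were seeded overnight, exposed to DMSO-dissolved compounds for 5 hr at 37 C, 5% CO2, then loaded with FRET substrate for 2 hr at room temperature.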
# [10] = target: Thyrotropin-releasing hormone receptor (Homo sapiens) (UniProt P34981); assay: qHTS assay to identify small molecule antagonists of the thyrotropin-releasing hormone receptor (TRHR) signaling pathway (AID 1346877; active means well fitted inhibition curve with a large enough effect in the repeat runs, not every such curve was filed as active; further: series mostly up to about 51 µM)
# In short: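 Intracellular calcium fluorescence, read kinetically every second over 3 min, reports TRH-evoked signalling in HEK293 cells carrying TRHR. Test compounds were added 5 min ahead of a 1 nM TRH challenge.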
# Chain of Thyrotropin-releasing hormone receptor (Homo sapiens) (P34981 whole entry, looked up): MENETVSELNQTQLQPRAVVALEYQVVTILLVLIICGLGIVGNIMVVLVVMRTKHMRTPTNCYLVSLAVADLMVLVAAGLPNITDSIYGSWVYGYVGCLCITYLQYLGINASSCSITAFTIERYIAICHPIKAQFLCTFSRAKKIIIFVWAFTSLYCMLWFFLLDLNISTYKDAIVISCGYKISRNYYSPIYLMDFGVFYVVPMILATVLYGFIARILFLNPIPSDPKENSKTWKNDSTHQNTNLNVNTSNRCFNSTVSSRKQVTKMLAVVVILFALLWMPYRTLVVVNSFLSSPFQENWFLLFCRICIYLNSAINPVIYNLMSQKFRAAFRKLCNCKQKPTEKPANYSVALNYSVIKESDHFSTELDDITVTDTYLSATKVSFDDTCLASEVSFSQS
# Chain of Thyrotropin receptor (Homo sapiens) (P16473 whole entry, looked up): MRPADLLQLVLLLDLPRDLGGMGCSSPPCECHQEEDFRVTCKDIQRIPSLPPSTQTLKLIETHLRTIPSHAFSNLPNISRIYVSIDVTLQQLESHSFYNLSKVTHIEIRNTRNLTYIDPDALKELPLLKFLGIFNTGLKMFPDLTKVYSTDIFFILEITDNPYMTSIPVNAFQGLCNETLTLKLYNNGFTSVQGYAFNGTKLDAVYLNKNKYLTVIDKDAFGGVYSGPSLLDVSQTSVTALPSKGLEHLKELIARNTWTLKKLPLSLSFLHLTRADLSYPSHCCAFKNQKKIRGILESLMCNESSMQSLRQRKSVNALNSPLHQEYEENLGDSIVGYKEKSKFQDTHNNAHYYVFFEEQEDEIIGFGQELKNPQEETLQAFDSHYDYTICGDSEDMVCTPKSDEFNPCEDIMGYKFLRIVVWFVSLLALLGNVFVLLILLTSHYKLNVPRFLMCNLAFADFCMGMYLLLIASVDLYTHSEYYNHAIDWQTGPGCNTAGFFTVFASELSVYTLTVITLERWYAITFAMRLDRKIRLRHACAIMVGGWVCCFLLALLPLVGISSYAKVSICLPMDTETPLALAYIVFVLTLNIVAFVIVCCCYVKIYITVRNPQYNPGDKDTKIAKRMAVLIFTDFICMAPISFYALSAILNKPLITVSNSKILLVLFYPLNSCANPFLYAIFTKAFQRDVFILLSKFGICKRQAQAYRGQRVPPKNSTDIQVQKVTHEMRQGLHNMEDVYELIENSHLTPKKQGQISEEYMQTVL
# Chain of Progesterone receptor (Homo sapiens) (P06401 whole entry, looked up): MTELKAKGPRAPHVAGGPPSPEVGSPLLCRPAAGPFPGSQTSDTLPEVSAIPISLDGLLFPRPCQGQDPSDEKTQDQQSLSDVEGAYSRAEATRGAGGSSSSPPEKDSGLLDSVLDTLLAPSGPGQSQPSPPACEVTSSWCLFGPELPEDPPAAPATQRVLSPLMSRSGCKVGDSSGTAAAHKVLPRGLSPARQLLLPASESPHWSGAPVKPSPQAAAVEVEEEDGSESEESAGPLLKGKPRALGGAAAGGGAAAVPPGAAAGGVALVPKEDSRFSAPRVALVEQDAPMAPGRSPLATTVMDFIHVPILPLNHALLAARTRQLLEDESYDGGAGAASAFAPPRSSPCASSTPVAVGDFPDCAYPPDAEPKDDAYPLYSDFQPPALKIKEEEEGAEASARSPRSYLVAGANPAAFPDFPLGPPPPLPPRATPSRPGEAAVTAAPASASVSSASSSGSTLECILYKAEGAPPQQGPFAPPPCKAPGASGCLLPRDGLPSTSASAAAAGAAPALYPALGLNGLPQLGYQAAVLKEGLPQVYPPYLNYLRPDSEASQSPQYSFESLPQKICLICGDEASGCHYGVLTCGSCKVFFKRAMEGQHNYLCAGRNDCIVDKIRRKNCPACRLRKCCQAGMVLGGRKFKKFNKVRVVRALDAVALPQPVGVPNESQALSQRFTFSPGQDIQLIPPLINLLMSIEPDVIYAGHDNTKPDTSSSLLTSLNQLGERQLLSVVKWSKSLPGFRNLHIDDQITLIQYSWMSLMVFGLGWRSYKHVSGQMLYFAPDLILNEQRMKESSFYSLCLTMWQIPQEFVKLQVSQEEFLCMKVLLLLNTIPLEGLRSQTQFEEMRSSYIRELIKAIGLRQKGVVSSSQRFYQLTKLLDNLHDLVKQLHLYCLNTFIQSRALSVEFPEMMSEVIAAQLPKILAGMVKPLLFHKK
Structure (SMILES),Potency [1],Potency [2],Potency [3],Potency [4],Potency [5],Potency [6],Potency [7],Potency [8],outcome [9],Potency [10]
COC(=O)C(Cl)C(=O)OC,inactive,inactive,inactive,inactive,inactive,inactive,inactive,inactive,inactive,inactive
CC(Cl)Cl,inactive,inactive,inactive,inactive,inactive,inactive,inactive,inactive,inactive,inactive
CCCCNP(N)(N)=S,inactive,inactive,inactive,inactive,inactive,inactive,inactive,inactive,inactive,inactive
CCCCCCC#N,inactive,inactive,inactive,inactive,inactive,inactive,inactive,inactive,–,inactive
CN1C(=O)NC(=O)C(C)(C2=CCCCC2)C1=O (stereo not given),inactive,inactive,inactive,inactive,inactive,inactive,inactive,inactive,inactive,inactive
C=CCOC(C)=O,inactive,inactive,inactive,1.91 µM (active),inactive,inactive,inactive,inactive,inactive,inactive
N#CCc1ccccc1,inactive,inactive,inactive,inactive,inactive,inactive,inactive,inactive,inactive,inactive
O=C(CCl)c1ccc(Cl)cc1Cl,23.7 µM (active),inactive,inactive,inactive,inactive,inactive,inactive,inactive,–,inactive
CCOP(=O)(OCC)SCCSCC,inactive,inactive,inactive,inactive,inactive,inactive,inactive,inactive,inactive,inactive
CCOc1nc(F)cc2nc(S(=O)(=O)Nc3c(Cl)cccc3Cl)nn12,inactive,inactive,inactive,inactive,inactive,inactive,inactive,inactive,inactive,inactive
O=C(O)c1ccccc1C(=O)Nc1cccc2ccccc12,inactive,inactive,inactive,inactive,inactive,inactive,inactive,inactive,inactive,inactive
O=C(O)CC(Cl)C(=O)O (stereo not given),inactive,inactive,inactive,inactive,inactive,inactive,inactive,inactive,inactive,inactive
O=C(CBr)c1ccccc1,inactive,inactive,inactive,inactive,inactive,inactive,inactive,inactive,–,inactive
Cc1ccc(N)cc1C,inactive,inactive,inactive,inactive,inactive,inactive,inactive,inactive,inactive,inactive
Cc1ccc2ccccc2c1,inactive,inactive,inactive,inactive,inactive,inactive,inactive,inactive,inactive,inactive
CCOP(O)OCC,inactive,inactive,inactive,inactive,inactive,inactive,inactive,inactive,inactive,inactive
Cc1cc(=O)[nH]o1,inactive,inactive,inactive,inactive,inactive,inactive,inactive,inactive,inactive,inactive
Cn1sc(Cl)cc1=O,inactive,inactive,inactive,inactive,inactive,–,inactive,inactive,inactive,inactive
C[C@H]1CNCCc2ccc(Cl)cc21,inactive,inactive,inactive,inactive,inactive,–,inactive,inactive,inactive,inactive
N#CCC#N,inactive,inactive,inactive,inactive,–,inactive,inactive,inactive,–,inactive
Clc1cc(C(Cl)(Cl)Cl)cnc1Cl,inactive,inactive,inactive,inactive,inactive,inactive,inactive,inactive,–,inactive
O=C(O)COc1ccc(Cl)cc1,inactive,inactive,inactive,inactive,inactive,inactive,inactive,inactive,–,inactive
CN1[C@@H]2CC[C@H]1CC(OC(=O)c1cc(Cl)cc(Cl)c1)C2 (stereo not given in full),26.6 µM (active),inactive,inactive,inactive,–,–,inactive,inactive,inactive,inactive
CCC(Br)(CC)C(=O)NC(N)=O,inactive,inactive,inactive,inactive,inactive,–,inactive,inactive,inactive,inactive
CCOc1ccc(C(C)(C)COCc2cccc(Oc3ccccc3)c2)cc1,inactive,inactive,inactive,inactive,–,–,inactive,inactive,–,inactive
CC(=O)C(C)(C)C,inactive,inactive,inactive,inactive,inactive,inactive,inactive,inactive,–,inactive
O=C(O)C1(c2ccc3c(c2)OC[C@H](Cc2ccc(-c4ccccc4)cc2)[C@H]3O)CCCC1,inactive,inactive,inactive,48.6 µM (active),–,–,inactive,inactive,–,–

# From PubChem BioAssay (Tox21)
